The supplement of paper PMC11732987, “Enantioselective OTUD7B fragment discovery through chemoproteomics screening and high-throughput optimisation” (Communications Chemistry, 2025)
Unmarked numbers belong to inactive results.

What was measured:
Experiment in all cases: log2 ratio of Biotin-Ahx-Ub-VS probe labelling (fragment/DMSO); higher = less target engagement (more negative = stronger competition), active = hit call of the paper (q ≤ 0.05, log2 ratio ≤ -1)
Details in all cases: compound concentration: 200 uM; treatment time: 3 h
[1] = biological target: USP16 (UniProt Q9Y5T5)
Chain of USP16 (Q9Y5T5 whole entry, looked up, the tested form may be a part): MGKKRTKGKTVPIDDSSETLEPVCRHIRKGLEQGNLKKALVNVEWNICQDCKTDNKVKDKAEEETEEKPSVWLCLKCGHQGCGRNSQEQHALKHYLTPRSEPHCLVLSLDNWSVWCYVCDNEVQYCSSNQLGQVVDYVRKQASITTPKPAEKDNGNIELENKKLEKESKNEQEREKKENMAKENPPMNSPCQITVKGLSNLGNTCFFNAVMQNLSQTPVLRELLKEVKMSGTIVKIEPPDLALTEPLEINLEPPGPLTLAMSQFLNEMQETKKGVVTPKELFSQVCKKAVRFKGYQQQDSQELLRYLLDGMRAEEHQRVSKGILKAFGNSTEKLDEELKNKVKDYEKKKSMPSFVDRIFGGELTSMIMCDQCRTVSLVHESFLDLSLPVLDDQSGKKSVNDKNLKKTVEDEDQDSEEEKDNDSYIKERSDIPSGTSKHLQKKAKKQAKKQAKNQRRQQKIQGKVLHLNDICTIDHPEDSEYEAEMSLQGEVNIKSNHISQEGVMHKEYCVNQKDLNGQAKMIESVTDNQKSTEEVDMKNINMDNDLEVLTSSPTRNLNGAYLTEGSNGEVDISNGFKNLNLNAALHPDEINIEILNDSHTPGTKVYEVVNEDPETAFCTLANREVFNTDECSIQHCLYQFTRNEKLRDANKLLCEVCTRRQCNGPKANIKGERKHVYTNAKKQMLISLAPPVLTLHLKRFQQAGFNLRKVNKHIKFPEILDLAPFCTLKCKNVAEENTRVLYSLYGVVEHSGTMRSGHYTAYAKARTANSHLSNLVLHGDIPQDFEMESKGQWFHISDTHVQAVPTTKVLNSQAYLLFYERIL
How it was run: (§1)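 Labelling with Biotin-Ahx-Ub-VS (0.5 µM final, 1 h) followed a 3 h triplicate treatment of HEK293T lysate (495 µg per sample, Tris/CHAPS/IGEPAL buffer with protease inhibitors) with fragment at 200 µM or vehicle. Labelled DUBs were NeutrAvidin-enriched, digested with LysC and trypsin, and run by diaPASEF LC-MS/MS. The values, average log2 fragment/vehicle ratios by unpaired t-test, come from global-median-normalised Spectronaut label-free quantities. Proteins with ≥2 unique peptides were used.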

[2] = biological target: T1, USP19 (UniProt O94966)
T1 sequence (whole entry): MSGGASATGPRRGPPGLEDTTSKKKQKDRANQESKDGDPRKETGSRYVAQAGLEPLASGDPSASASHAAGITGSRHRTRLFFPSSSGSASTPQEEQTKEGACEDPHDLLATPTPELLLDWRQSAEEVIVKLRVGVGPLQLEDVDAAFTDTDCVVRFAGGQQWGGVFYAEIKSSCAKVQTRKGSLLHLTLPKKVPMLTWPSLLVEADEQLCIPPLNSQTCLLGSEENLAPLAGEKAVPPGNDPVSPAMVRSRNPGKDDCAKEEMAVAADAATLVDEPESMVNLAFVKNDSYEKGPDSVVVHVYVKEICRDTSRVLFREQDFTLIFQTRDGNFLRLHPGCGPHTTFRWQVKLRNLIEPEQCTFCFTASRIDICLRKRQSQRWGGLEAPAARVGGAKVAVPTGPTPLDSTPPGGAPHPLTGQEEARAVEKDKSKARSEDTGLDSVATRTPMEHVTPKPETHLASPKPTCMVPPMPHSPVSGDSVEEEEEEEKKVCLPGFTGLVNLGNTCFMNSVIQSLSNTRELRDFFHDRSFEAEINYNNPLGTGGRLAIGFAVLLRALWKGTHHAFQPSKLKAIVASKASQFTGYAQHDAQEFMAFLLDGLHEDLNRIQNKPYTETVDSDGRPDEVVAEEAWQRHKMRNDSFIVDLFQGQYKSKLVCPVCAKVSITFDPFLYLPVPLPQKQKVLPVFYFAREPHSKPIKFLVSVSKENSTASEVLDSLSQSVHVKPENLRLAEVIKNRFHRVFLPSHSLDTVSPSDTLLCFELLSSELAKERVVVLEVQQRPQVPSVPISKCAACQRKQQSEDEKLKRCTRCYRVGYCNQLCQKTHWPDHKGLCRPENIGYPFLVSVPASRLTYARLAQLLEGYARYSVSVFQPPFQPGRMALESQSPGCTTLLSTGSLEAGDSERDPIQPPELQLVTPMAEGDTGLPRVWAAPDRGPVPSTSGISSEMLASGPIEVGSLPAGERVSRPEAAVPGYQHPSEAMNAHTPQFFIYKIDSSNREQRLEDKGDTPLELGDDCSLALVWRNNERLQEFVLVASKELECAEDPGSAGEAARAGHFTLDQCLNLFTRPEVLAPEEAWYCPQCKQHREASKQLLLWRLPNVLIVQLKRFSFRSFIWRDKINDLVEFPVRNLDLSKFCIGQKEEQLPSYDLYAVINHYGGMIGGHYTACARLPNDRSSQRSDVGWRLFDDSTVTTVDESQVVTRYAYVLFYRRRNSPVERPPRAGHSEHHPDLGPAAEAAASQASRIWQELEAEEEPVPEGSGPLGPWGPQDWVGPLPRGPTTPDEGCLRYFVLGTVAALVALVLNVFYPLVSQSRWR
How it was run: as §1

[3] = biological target: USP24 (UniProt Q9UPU5)
Chain of USP24 (Q9UPU5 whole entry): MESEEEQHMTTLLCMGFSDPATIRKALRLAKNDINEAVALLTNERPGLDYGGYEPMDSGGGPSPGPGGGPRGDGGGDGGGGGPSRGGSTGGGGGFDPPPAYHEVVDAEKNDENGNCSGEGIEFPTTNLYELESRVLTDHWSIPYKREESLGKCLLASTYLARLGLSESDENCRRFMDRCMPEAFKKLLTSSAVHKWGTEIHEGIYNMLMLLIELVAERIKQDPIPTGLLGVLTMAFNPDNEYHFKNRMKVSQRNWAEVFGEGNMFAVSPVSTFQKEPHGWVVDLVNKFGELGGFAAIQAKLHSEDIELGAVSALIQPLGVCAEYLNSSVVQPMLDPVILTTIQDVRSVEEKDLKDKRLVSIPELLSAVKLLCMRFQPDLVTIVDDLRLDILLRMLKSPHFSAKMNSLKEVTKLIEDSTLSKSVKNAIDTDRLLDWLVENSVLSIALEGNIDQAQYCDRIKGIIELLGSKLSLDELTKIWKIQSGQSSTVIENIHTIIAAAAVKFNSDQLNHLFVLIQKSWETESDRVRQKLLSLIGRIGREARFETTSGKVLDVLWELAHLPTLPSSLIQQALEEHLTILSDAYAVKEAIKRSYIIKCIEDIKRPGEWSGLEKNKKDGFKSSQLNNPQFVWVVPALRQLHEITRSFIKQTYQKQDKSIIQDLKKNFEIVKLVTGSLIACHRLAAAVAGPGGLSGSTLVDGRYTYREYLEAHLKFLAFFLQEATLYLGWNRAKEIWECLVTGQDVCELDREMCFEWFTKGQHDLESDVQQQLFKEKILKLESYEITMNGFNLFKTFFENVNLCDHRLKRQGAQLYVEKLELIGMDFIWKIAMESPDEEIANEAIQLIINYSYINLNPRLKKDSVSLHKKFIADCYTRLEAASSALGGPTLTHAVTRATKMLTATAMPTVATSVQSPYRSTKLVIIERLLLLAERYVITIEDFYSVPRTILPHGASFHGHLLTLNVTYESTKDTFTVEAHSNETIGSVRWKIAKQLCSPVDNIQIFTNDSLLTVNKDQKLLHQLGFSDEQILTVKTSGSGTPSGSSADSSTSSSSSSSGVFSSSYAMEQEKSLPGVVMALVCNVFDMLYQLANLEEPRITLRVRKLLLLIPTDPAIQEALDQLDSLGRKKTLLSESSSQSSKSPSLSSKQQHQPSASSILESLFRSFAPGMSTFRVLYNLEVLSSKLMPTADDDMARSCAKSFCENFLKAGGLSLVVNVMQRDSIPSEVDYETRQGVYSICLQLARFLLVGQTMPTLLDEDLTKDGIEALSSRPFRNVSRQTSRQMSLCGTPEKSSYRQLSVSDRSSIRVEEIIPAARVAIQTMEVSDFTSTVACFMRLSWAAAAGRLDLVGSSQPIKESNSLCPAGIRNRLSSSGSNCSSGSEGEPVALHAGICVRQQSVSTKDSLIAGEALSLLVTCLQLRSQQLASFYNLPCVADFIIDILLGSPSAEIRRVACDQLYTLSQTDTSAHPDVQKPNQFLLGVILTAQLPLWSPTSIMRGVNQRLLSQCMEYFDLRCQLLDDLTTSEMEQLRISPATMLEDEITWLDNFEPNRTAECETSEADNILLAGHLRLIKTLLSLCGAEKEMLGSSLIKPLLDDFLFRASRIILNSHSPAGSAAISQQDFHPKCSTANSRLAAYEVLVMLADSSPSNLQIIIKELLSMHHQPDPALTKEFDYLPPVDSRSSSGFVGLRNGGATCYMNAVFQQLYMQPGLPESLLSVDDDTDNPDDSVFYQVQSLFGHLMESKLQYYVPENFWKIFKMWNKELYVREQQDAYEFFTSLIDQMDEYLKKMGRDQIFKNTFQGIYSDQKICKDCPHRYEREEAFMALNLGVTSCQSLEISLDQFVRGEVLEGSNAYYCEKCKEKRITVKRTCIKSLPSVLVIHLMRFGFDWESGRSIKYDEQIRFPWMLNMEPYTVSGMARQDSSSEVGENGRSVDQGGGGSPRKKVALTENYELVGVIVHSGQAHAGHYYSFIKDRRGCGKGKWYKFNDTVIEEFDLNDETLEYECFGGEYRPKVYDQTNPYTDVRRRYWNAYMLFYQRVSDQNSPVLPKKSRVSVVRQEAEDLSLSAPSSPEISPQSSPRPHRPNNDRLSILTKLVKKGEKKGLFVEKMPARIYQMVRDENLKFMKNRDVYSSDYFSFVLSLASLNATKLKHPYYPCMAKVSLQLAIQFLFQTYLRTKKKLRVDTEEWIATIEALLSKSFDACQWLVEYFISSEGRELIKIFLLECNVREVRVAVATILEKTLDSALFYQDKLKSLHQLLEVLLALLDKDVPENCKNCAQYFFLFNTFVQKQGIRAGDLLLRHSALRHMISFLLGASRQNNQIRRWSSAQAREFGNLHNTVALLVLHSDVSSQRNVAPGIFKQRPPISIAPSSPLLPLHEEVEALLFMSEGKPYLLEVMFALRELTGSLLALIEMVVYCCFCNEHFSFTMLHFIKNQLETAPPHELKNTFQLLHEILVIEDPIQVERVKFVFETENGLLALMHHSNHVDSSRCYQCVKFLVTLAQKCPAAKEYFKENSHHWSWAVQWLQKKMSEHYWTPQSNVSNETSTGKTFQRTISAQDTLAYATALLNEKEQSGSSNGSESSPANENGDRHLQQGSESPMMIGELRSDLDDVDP
How it was run: as §1

[4] = biological target: T2, USP25 (UniProt Q9UHP3)
T2 sequence (whole entry): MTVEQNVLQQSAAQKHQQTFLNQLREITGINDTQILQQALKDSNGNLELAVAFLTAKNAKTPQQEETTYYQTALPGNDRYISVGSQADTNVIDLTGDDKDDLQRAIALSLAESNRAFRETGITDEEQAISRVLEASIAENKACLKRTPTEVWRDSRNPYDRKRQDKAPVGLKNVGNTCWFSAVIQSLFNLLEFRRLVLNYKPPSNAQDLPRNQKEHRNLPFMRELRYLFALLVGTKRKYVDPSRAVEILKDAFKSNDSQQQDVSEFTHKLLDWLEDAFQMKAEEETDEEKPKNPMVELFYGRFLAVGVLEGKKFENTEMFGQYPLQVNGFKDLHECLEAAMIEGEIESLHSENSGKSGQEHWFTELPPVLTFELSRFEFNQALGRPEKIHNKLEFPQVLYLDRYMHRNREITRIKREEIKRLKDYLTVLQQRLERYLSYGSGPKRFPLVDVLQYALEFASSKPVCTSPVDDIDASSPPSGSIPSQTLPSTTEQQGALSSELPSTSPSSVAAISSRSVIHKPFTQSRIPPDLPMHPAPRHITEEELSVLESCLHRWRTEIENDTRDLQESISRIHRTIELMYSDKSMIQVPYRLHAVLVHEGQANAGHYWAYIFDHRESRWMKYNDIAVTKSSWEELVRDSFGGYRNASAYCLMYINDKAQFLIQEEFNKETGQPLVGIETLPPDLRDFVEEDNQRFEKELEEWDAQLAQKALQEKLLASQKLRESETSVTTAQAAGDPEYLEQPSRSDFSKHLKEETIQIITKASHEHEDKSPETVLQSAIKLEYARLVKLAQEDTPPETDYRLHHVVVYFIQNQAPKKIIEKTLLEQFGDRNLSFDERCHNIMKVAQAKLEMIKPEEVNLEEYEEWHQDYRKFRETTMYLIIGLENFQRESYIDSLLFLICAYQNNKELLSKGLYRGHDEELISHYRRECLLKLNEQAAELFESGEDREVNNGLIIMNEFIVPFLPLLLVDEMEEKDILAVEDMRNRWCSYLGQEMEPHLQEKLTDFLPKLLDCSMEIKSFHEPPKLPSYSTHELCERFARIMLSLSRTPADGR
How it was run: as §1

[5] = biological target: T3, USP28 (UniProt Q96RU2)
T3 sequence (whole entry): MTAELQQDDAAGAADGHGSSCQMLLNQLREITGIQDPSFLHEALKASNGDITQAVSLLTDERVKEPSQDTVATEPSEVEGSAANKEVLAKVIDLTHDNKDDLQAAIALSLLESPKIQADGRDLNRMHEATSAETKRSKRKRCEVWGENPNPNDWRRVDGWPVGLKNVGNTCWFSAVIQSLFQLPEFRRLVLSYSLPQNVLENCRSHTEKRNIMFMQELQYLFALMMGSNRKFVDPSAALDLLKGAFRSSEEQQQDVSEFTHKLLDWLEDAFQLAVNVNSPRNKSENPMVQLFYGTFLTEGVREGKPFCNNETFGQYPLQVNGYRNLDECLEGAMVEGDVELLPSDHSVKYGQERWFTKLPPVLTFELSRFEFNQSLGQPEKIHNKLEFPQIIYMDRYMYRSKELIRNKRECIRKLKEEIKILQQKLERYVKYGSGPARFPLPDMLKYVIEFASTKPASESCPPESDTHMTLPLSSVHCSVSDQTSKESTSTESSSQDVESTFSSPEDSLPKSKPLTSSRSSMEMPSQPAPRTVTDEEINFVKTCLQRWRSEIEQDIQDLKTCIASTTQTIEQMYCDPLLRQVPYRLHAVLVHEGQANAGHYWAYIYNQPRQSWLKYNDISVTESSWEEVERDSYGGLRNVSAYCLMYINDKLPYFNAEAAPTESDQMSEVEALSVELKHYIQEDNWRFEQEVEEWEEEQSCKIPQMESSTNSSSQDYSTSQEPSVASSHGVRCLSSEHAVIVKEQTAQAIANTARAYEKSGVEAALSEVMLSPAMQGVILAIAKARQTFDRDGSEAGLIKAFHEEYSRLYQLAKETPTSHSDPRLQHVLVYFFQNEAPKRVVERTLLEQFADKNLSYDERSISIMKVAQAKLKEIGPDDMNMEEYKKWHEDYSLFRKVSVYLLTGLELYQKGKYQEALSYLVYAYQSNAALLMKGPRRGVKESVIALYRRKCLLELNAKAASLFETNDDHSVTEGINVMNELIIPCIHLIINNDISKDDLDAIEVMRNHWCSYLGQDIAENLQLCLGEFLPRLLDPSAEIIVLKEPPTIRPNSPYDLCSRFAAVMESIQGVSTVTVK
How it was run: as §1

`N#Cc1cnn(-c2ccccc2)c1NC(=O)CCl` was tested, and the “log2 ratio of Biotin-Ahx-Ub-VS probe labelling” value (“log2 ratio” for short) [1] was -0.0136, the “log2 ratio” value [2] was -0.232 and the “log2 ratio” value [3] was -0.338. For the same compound, the “log2 ratio” value [4] was -2.88 (active) and the “log2 ratio” value [5] was -2.37 (active).
